Data as given in PubChem BioAssay (NCATS).
Inconclusive results are not listed. Active and inactive are the calls of the source. The call rests on the fitted dose curve; in most records, active means well fitted cell-killing curve with a large enough effect; inconclusive means small, poorly fitted or top-dose-only effect; inactive means flat fitted curve, though single readings scatter.

Assay: qHTS of pediatric cancer cell lines to identify multiple opportunities for drug repurposing: Primary screen for BT-12 cells (AID 1347101); further: nearly all actives have a fitted effect of over 25% in size;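 on activity change, negative = cytotoxic: plate controls were DMSO for no effect and bortezomib positive control for full effect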
Settings: BT-12 viability, CellTiter-Glo luminescence, 48 h; series mostly up to 57.3 µM; activity change, negative = cytotoxic: at the top concentration
Source text: Drug repurposing or repositioning has been offered as a strategy for drug development in oncology programs. This approach has special potential for childhood cancers and other rare or orphan diseases, where the expected return on new drug development has been a disincentive to pharmaceuticals.
In this project we exploit the poly-pharmacology of drugs to discover new indications via phenotypic screening of a panel of 19 well-characterized cell lines derived from solid tumors seen in children and adolescents. The goal is to identify approved drugs with previously unrecognized anticancer properties that has the potential to reveal new mechanisms and biological processes involved in carcinogenesis or drug resistance. We employed a titration-based paradigm (quantitative high-throughput screening or qHTS), where all compounds were tested at multiple concentrations for their effect on cell viability. Concentration-response curves (CRCs) were derived directly from the primary screen, and both potency and efficacy values were used to identify compounds with robust bioactivity profiles. We screened the NIH Chemical Genomics Center (NCGC) Pharmaceutical Collection (NPC) and Mechanism Interrogation Plate (MIPE) small molecule collections of approved and investigational compounds against these cell lines; and measured metabolically active cells after 48 hours of compound treatment as a proxy for cell viability.
Assay Submitter: Nathalia J. Martinez, National Center for Advancing Translational Sciences, National Institutes of Health, Rockville, MD, USA; email: natalia.martinez@nih.gov
[1] Shen, M et al. Quantitative high-throughput phenotypic screening of pediatric cancer cell lines identifies multiple opportunities for drug repurposing. Oncotarget 2017 Dec 19;9(4):4758-4772. PMID 29435139.
The cells were obtained from University of North Carolina (UNC), Pediatric Preclinical Testing Program (PPT), and Coriell Institute (CI).
qHTS cell viability assay:
Cells were assayed in growth media at a density of 500-1,000 cells/well. Five microliters of cells were dispensed into 1,536-well, white, solid-bottom, TC-treated plates (Greiner Bio One) using a multidrop dispenser and incubated at 37 degrees C, 5% CO2, under a humidified atmosphere for 5 hours. Twenty-three nanoliters of compounds and controls (neutral control DMSO or positive control bortezomib at final concentration of 2.3 µM) were subsequently transferred by Kalypsys pintool. For primary screens, the MIPE collection was tested at 11-point dilutions (final concentrations range from 0.78 nM to 46 µM) and the NPC collection at 8-point dilutions (final concentrations range from 0.59 nM to 46 µM). Compounds tested in follow-up screens were assayed at 11-point dilutions. Cells were incubated for 48 hours, followed by addition of 3 µL of CellTiter-Glo (Promega). After a 15 min incubation at room temperature, samples were analyzed for luminescence intensity using a ViewLux High-throughput CCD imager equipped with clear filters.
Potency means the concentration at half of the fitted maximal effect.

Row | SMILES | activity change, negative = cytotoxic | Potency
1 | CN1CCC[C@@H]1c1cccnc1 | 4.62% (inactive) | 
2 | CCOc1ccc(Cc2nccc3cc(OCC)c(OCC)cc23)cc1OCC |  | 6.17 µM (active)
3 | NCCC(O)(P(=O)(O)O)P(=O)(O)O | 11.6% (inactive) | 
4 | Cc1c(C(C)C)c(=O)n(-c2ccccc2)n1C | 3.73% (inactive) | 
5 | CCCCOc1cc(C(=O)NCCN(CC)CC)c2ccccc2n1 | -14.6% (inactive) | 
6 | C[C@H](CCC(=O)O)[C@H]1CC[C@H]2[C@@H]3C(=O)C[C@@H]4CC(=O)CC[C@]4(C)[C@H]3CC(=O)[C@]12C | 13.6% (inactive) | 
7 | O=C(CCCN1CCC(O)(c2ccc(Br)cc2)CC1)c1ccc(F)cc1 | -27.6% (inactive) | 
8 | CC(=O)OCC(=O)[C@@]1(O)CC[C@H]2[C@@H]3CCC4=CC(=O)C=C[C@]4(C)[C@H]3[C@@H](O)C[C@@]21C | -7.97% (inactive) | 
9 | COC(=O)CCc1ccc(OCC(O)CNC(C)C)cc1 (stereo not given) | -4.56% (inactive) | 
10 | O=C(O)CCCCC(=O)O | 12% (inactive) | 
11 | CN1C(CCl)Nc2cc(Cl)c(S(N)(=O)=O)cc2S1(=O)=O (stereo not given) | 2.49% (inactive) | 
12 | CC(O)C(=O)O (stereo not given) | 11.2% (inactive) | 
13 | CC(C)(C)NC(=O)[C@@H]1CN(Cc2cccnc2)CCN1C[C@@H](O)C[C@@H](Cc1ccccc1)C(=O)N[C@H]1c2ccccc2C[C@H]1O | -0.573% (inactive) | 
14 | CCCCC(=O)O[C@]1(C(=O)CO)CC[C@H]2[C@@H]3CCC4=CC(=O)CC[C@]4(C)[C@H]3[C@@H](O)C[C@@]21C | 4.01% (inactive) | 
15 | Cc1c(N(C)CS(=O)(=O)O)c(=O)n(-c2ccccc2)n1C | 15.4% (inactive) | 
16 | CCCCS(=O)(=O)N[C@@H](Cc1ccc(OCCCCC2CCNCC2)cc1)C(=O)O | 13.3% (inactive) | 
17 | CC1(C)O[C@@H]2C[C@H]3[C@@H]4C[C@H](F)C5=CC(=O)C=C[C@]5(C)[C@H]4[C@@H](O)C[C@]3(C)[C@]2(C(=O)CO)O1 | -8.77% (inactive) | 
18 | CC(=O)Oc1ccc(C(=C2CCCCC2)c2ccc(OC(C)=O)cc2)cc1 | -2.77% (inactive) | 
19 | Cc1ccc(O)c2ncccc12 |  | 11 µM (active)
20 | CCCCCCCCCCCCCCCCOP(=O)([O-])OCC[N+](C)(C)C | -1.11% (inactive) | 

Row | SMILES | activity change, negative = cytotoxic | Potency
21 | O=c1[nH]c(=O)n([C@H]2CCCO2)cc1F | 0.722% (inactive) | 
22 | C[C@H](O)C(=O)Nc1c(I)c(C(=O)NC(CO)CO)c(I)c(C(=O)NC(CO)CO)c1I | 13.4% (inactive) | 
23 | Cc1onc(-c2c(Cl)cccc2Cl)c1C(=O)N[C@@H]1C(=O)N2[C@@H]1SC(C)(C)[C@@H]2C(=O)O | 8.7% (inactive) | 
24 | COc1cc(C=C2CCC/C(=C\c3ccc(O)c(OC)c3)C2=O)ccc1O |  | 11 µM (active)
25 | CCCCC(CC)CN=C(N)NC(N)=NCCCCCCN=C(N)NC(N)=NCC(CC)CCCC (stereo not given) |  | 2.46 µM (active)
26 | N[C@H](Cc1c[nH]c2ccccc12)C(=O)O | 7.21% (inactive) | 
27 | CCCCCCC[N+](CC)(CC)CCCCc1ccc(Cl)cc1 |  | 7.77 µM (active)
28 | C[C@@H]1C[C@H]2[C@@H]3CCC4=CC(=O)C=C[C@]4(C)[C@@]3(F)[C@@H](O)C[C@]2(C)[C@H]1C(=O)CO | -4.97% (inactive) | 
29 | O=c1[nH]c(=O)n([C@H]2C[C@H](O)[C@@H](CO)O2)cc1C(F)(F)F |  | 13.8 µM (active)
30 | CC1(C)O[C@@H]2[C@@H](CO[C@@]3(COS(N)(=O)=O)OC(C)(C)O[C@@H]23)O1 | 13.6% (inactive) | 
31 | CN=C(NC#N)Nc1ccc(C2=NNC(=O)CC2C)cc1 (stereo not given) | 3.01% (inactive) | 
32 | CCOc1ccc2nc3cc(N)ccc3c(N)c2c1 |  | 11 µM (active)
33 | CCCC(=O)Nc1ccc(OCC(O)CNC(C)C)c(C(C)=O)c1 (stereo not given) | 8.79% (inactive) | 
34 | CN(C(=O)CN(CCO)CC(=O)N(C)C(C)(C)Cc1ccccc1)C(C)(C)Cc1ccccc1 |  | 12.3 µM (active)
35 | O=S1(=O)c2cccc3cccc(c23)N1CCCN1CCN(c2ccc(F)cc2)CC1 | -19.1% (inactive) | 
36 | CCN1CCN(c2cc3c(cc2F)c(=O)c(C(=O)O)cn3C2CC2)CC1 | 4.61% (inactive) | 
37 | Nc1ccc(/C=C/c2ccc(N)cc2S(=O)(=O)O)c(S(=O)(=O)O)c1 | 16.8% [at 0.745 µM] (inactive) | 
38 | CC(=O)OCC(=O)[C@@]1(OC(C)=O)[C@@H](C)C[C@H]2[C@@H]3C[C@H](F)C4=CC(=O)C=C[C@]4(C)[C@@]3(F)[C@@H](O)C[C@@]21C | -2.3% (inactive) | 
39 | NC(=NCCCCCCN=C(N)/N=C(\N)Nc1ccc(Cl)cc1)/N=C(\N)Nc1ccc(Cl)cc1 |  | 9.78 µM (active)
40 | COc1cccc(OC)c1C(=O)N[C@@H]1C(=O)N2[C@@H]1SC(C)(C)[C@@H]2C(=O)O | 13.8% (inactive) | 
